The structures appear in SMILES notation. In all, about 2,100 compounds went through this assay and about 760 (36%) were called active. A selection follows. Values without a mark were called inactive.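 The calls were made as follows: active = thallium-flux fluorescence traces judged by eye to show enhanced or reduced glutamate response, manual score 1 or -1, so both directions (some results past the limit were not filed as active); inactive = the rest, including fluorescent or raised-baseline compounds.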

The assay is described as follows: thallium influx changes without GIRK channels – cell-based, HEK-293 rmGlu8, no GIRK, thallium flux, counter-screen for GIRK activator project, confirmation (AID 623868).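 Also: extra codes mark interference with 3 for fluorescent and 4 for baseline rise.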 The following applies: thallium flux fluorescence, at 10 µM, actives lie on both sides, codes: 1 enhancer, -1 blocker, 0 none, thallium stimulus containing EC20 glutamate.
As to `COc1ccc(CCNC(=O)CSc2nnc(-c3ccc(F)cc3)c3ccccc23)cc1OC`, the manual score was -1 (active). Consider `Cc1cccc(C(=O)NC(=S)NNC(=O)c2ccccc2Cl)c1`, for which the manual score is 1 (active). Under `CCn1c(O)c(N=NC2=NC(=O)CS2)c2cc(C)ccc21` stands 1 (active). Turning to `Cc1c(Cl)cccc1NC(=S)/C(=C(\[O-])c1ccc(Cl)s1)[n+]1ccccc1`, the manual score was 0.

`CCOC(=O)Cc1csc(NC(=S)NC(=O)C(C)(C)C)n1`: the manual score is 1 (active). Take `Cc1ccc2nc(NC(=S)NC(=O)c3cccs3)sc2c1`: the manual score was 0.5. Regarding `COc1ccc(-n2cc(-c3ccccc3)[nH]c2=S)cc1`, the manual score is 1 (active). `Cc1sc2nc(C(C)C)nc(SCC(=O)NCc3ccco3)c2c1C`: the manual score was 1 (active). In the case of `CCOC(=O)Cc1csc(NC(=O)Nc2ccccc2)n1`, the manual score was 0. Turning to `C=CCOc1cccc(C2/C(=C(/O)c3ccc(C)cc3)C(=O)C(=O)N2CCN2CCOCC2)c1` (stereo not drawn), the manual score was 0. Regarding `O=C(Nc1cccc(Cl)c1)Nc1nccs1`, the manual score was 0. Regarding `c1ccc2c(Nc3nnc(-c4ccncc4)s3)cccc2c1`, the manual score is 0. As for `Cc1ccc(OC(=S)Nc2ccccc2)c(C)c1`, the manual score was 0.

With `CC(C)Cc1nnc(NC(=O)CSc2nc(=O)cc(N)n2-c2ccccc2)s1`, the manual score is 0.

With `Cc1c(C2Nc3ccccc3NC3=C2C(=O)CC(C)(C)C3)cnn1C` (stereo not drawn), the manual score is 0. Then `CN1CCN(C(=S)NC(=O)/C=C/c2cccc3ccccc23)CC1`, with 0; and `Nn1c(SC/C=C/c2ccccc2)nnc1-c1ccccn1`, with 0. In the case of `O=C(Nc1nnc(-c2cccs2)o1)c1cccc(Oc2ccccc2)c1`, the manual score is 1 (active).

Turning to `CCN(CC)C(=O)CN(c1ccc2c(c1)OCO2)S(C)(=O)=O`, the manual score was 0. Turning to `O=C(CN1CCCCC1)Nc1cccc(Oc2ccccc2)c1`, the manual score was 0. On to `CCOc1ccc(-n2c(Cc3cc(=O)[nH]c(=O)[nH]3)nnc2SC(C)C(=O)OC)cc1` (stereo not drawn), for which the manual score is 0. For `Cc1ccc(CSc2nc3ccncc3[nH]2)cc1`, the manual score was 0. Turning to `CCOC(=O)C(C)Oc1ccc2c(CC)cc(=O)oc2c1C` (stereo not drawn), the manual score is -0.5. As to `Cc1ccc(-n2[nH]c(C)c(C=Nc3cc(C)ccn3)c2=O)cc1`, the manual score was 1 (active). With `CCCN(CCC)C(=S)NC(=O)c1ccc(Cl)cc1Cl`, the manual score is 1 (active).

For the molecule `Cc1nnc2n(C3CCCCC3)c(=O)c3c4c(sc3n12)COC(C)(C)C4`, the manual score is -1 (active). Regarding `CC1(C)CC(=O)C2=C(C1)N(c1ccccc1)C(N)=C(C#N)C2c1ccsc1` (stereo not drawn), the manual score was -1 (active). Under `O=C(CSCc1ccc(Br)cc1)N=Nc1c(O)[nH]c2ccccc12` stands 1 (active); under `N=c1c(C(=O)NCc2ccco2)cc2c(=O)n3ccccc3nc2n1CCc1ccccc1`, 0. Under `Cc1ccc(-c2cnc(NC(=O)CCC(=O)N3CCCCC3)n2C)cc1` stands 0. For `Cn1nc(C(F)(F)F)c2cc(NC(=O)OCc3ccc(F)cc3)sc21`, the manual score was 0. Then `COc1ccc(C(=O)Nc2ccc(S(=O)(=O)NCc3ccco3)cc2)cc1OC`, with -0.5.

As for `CC(C)OC(=O)CC12CN3CN(C1)CC(CC(=O)OC(C)C)(C3)C2=O`, the manual score is 0. Under `CCc1c(C)sc(NC(=O)CCc2ccc(OC)cc2)c1C(N)=O` stands 0; under `O=C(CSc1nnnn1-c1ccc(O)cc1)Nc1cccc(S(=O)(=O)N2CCCC2)c1`, 0; under `CC(=O)Nc1nnc(C)s1`, 0.

With `CN(C)CCCOc1ccc(C(C)(C)c2ccccc2)cc1`, the manual score is 0. For the molecule `CCOc1ccc(C(=O)CN2CCN(S(=O)(=O)c3ccc(Br)cc3)CC2)cc1`, the manual score was 0. Take `CCCCN(CCCC)C(=S)NC(=O)c1ccccc1Cl`: the manual score was 1 (active). On to `Nc1c(C(O)(C(F)(F)F)C(F)(F)F)ccc2ccccc12`, for which the manual score was 0. Under `S=c1[nH]nc(-c2ccco2)n1/N=C/c1cccc(Cl)c1Cl` stands 1 (active); under `COc1ccc(S(=O)(=O)NCCCCCC(=O)NCCCN2CCOCC2)cc1`, 0. Consider `CCc1ccc(NC(=S)NNC(=O)c2ccccc2OC(F)F)cc1`, for which the manual score was 1 (active).

Regarding `CNC(=S)SCCOc1ccc(C)cc1`, the manual score was 3. Take `COc1ccc(Cl)cc1C(=O)CSc1nnnn1C1CCCC1`: the manual score was 0. As for `CCOc1ccccc1NC(=O)Nc1cccc(C(C)=O)c1`, the manual score was 0. With `COc1ccc2nc(/N=C/c3c(C)[nH]n(-c4ccc(C)cc4C)c3=O)sc2c1`, the manual score was 1 (active). Consider `CCc1cc(C(=O)NNC(=S)Nc2cc(C)ccc2C)cs1`, for which the manual score was 1 (active). Consider `Cc1ccc(N=C2CCCN2Cc2ccccc2)c(C#N)c1`, for which the manual score was -1 (active). For the molecule `CC(C)N(Cc1nc(-c2ccccc2)no1)C(=O)CSc1ccccc1`, the manual score is 0. In the case of `Cc1oc(-c2cccc(Cl)c2)nc1CN1CCC(C(=O)NCc2ccco2)CC1`, the manual score is 0. Consider `CC(C)CC(=O)Nc1cccc2c1C(=O)N(c1ccccc1)C2=O`, for which the manual score is -1 (active). `CN(C)c1nc2ccccc2c(N)c1-c1ccccc1`: the manual score was 0. For the molecule `COC(=O)c1sc(NC(=S)NC(=O)c2ccccc2)nc1C`, the manual score was 1 (active).

Consider `O=C1CCC(/C=C/c2ccccc2)=NN1Cc1ccc(Cl)c(Cl)c1`, for which the manual score was 0. As for `COc1ccc(-c2c3c([nH]c(=S)c2C#N)CCC3)cc1`, the manual score is 1 (active). With `COC(=O)c1sccc1NC(=O)CSc1ccccc1NS(=O)(=O)c1cc(Cl)ccc1Cl`, the manual score was 1 (active). Regarding `CCOC(=O)C1=C(C)NC(=O)NC1c1ccc(Br)o1` (stereo not drawn), the manual score was 0. Regarding `O=C(COc1ccccc1)NNC(=S)NC(=O)c1ccc(Cl)cc1Cl`, the manual score is 1 (active). With `COC(=O)c1ccccc1NC(=S)NC(=O)c1ccc(C)cc1`, the manual score is 1 (active). On to `C=C(C)CNC(=S)Nc1nc2c(cc1C(=O)OCC)CCCC2`, for which the manual score is 1 (active). As for `Cc1ccccc1C(=O)NC(=S)Nc1sc2c(c1C#N)CCCC2`, the manual score is 0. Regarding `c1ccc2c(N3CCCCCC3)nc(-c3ccncc3)nc2c1`, the manual score was 0. As to `Cc1ccc(S(=O)(=O)CC(=O)Nc2ccc(S(=O)(=O)Nc3onc(C)c3C)cc2)cc1`, the manual score was 0. For the molecule `COC(=O)c1cc(CSc2nc3ccc(C)cc3[nH]2)oc1C`, the manual score is -1 (active). Regarding `S=C(Nc1ccccc1Cl)Nc1ccc(Cl)cc1Cl`, the manual score is 1 (active).

As to `Cc1ccccc1Cn1cc(NC(=O)c2nc3ncccn3n2)cn1`, the manual score is 0. For `N#Cc1c(N2CCN(C(=O)c3ccccc3)CC2)nc(-c2ccccc2)c2c1CCCC2`, the manual score is 0. Regarding `COc1ccc(C(=O)NC(=S)N2CCCCC2)cc1`, the manual score is 1 (active). For `CCOc1ccc(-c2cc(C)n3nc(C(N)=O)cc3n2)cc1`, the manual score is 0.

Regarding `S=c1[nH]nc(-c2cc3c(s2)-c2ccccc2CC3)o1`, the manual score was 1 (active).

With `Cc1sc2nc(CN3CCCC3)nc(N3CCN(S(=O)(=O)c4cccs4)CC3)c2c1C`, the manual score is 0. As to `CN(C)c1nc2n(c(=O)n1)C(C#N)CS2` (stereo not drawn), the manual score was 0. For the molecule `CCCCn1c(SCC(=O)/C(C#N)=C(\C)N)nc2ccccc2c1=O`, the manual score is 1 (active). Then `O=C(c1ccccc1Oc1ccccc1)N1CCN(c2ccccc2)CC1`, with 0; and `CCc1ccc2c(c1)c(N=NC1=NC(=O)CS1)c(O)n2CC`, with 1 (active); and `COc1ccc(C(=O)NNC(=S)NC(=O)c2ccco2)cc1`, with 1 (active). Regarding `COc1ccc(C)cc1NC(=O)C(=O)NNC(=O)c1ccco1`, the manual score is 1 (active).

In the case of `CNc1nc(Cl)nc(NC(C)(C)C)n1`, the manual score is 0. As for `Cc1cc(C)nc(Sc2ncnc3sc4c(c23)CCC4)n1`, the manual score is 1 (active). Regarding `Cc1ccc(NC(=O)COC(=O)/C=C/c2ccco2)cc1S(=O)(=O)N(C)C`, the manual score was 0. Consider `COc1ccccc1N=Cc1nc(-c2ccccc2)oc1OC(C)=O`, for which the manual score is -1 (active). Consider `Clc1cccc(CSc2nnc(-c3ccccn3)n2Cc2ccco2)c1`, for which the manual score was -0.5.

Take `COc1ccc(NC(=O)C(=O)NNC(=O)c2cccs2)cc1`: the manual score is 1 (active). Take `O=C(NNC(=S)Nc1cccc(C(F)(F)F)c1)c1cccc(Cl)c1`: the manual score was 0. Then `Cn1cc(CCC(=O)NCc2ccc3c(c2)OCO3)c2ccccc21`, with 0. Under `CC(/C=N/n1c(-c2ccccc2)n[nH]c1=S)=C\c1ccco1` stands 1 (active); under `Cc1ccc(CSc2ncnc3c2cnn3-c2ccc(C)cc2)cc1`, 1 (active); under `CCCc1ccc(OCC(=O)NNC(=S)NC(=O)c2ccco2)cc1`, 1 (active). `COc1ccc(/C=C2\C(=O)NC(=S)N2C(=O)c2ccc(F)cc2)cc1`: the manual score was 1 (active). Turning to `COc1ccc(OC)c(Nc2ncnc3c2cnn3-c2cccc(C)c2)c1`, the manual score was 0. `COc1ccc(Cn2nnnc2C(c2ccc(F)cc2)N2CCN(C3CCCC3)CC2)cc1` (stereo not drawn): the manual score is 0. On to `CCN(CC)CCCNC(=O)c1cc(-c2ccc(Cl)c(Cl)c2)on1`, for which the manual score is 0. Under `Nc1nnc(C(=O)c2ccccc2N)s1` stands 0; under `CCOC(=O)c1cnc(SCC(=O)Nc2nc(C)c(C)s2)nc1N`, 0. Regarding `COC(=O)c1ccccc1NC(=O)Nc1cnccn1`, the manual score was 0. In the case of `COc1cccc(-c2nnc(Nc3nc4c(F)cccc4s3)o2)c1`, the manual score is 1 (active). Regarding `Brc1ccc(-c2nnc3c4ccccc4nc(N4CCOCC4)n23)cc1`, the manual score is 0. As to `Cc1ccc(NC2CC(=O)N(CCc3ccccc3)C2=O)cc1` (stereo not drawn), the manual score is 0.

Consider `CC(/C=C/c1ccccc1)=N/NC(=O)c1cc([N+](=O)[O-])cc([N+](=O)[O-])c1`, for which the manual score is 0. With `CCCN(CCC)C(=S)NC(=O)c1ccc(-c2ccccc2)cc1`, the manual score is 1 (active).

Take `CCOC(=S)NC(=O)c1sc2ccccc2c1Cl`: the manual score is 1 (active). Then `COC(=O)c1ccccc1NC(=S)NC(NC(=O)c1ccco1)C(Cl)(Cl)Cl` (stereo not drawn), with 1 (active); and `CCOc1ccc(C(C)=O)cc1N1C(=O)C2C(C1=O)C1C=CC2C12CC2` (stereo not drawn), with 0; and `O=S(=O)(Nc1nc(-c2sccc2Cl)cs1)c1cc(Cl)ccc1Cl`, with 0. Then `O=C(CSCCO)Nc1ccccc1`, with 0.

On to `Cc1ccc(-c2cc(-c3cccs3)[nH]n2)c(O)c1`, for which the manual score was 0. With `C/C(=N\NC(=O)COc1ccc(C)cc1C(C)C)c1ccc(-n2ccnc2)cc1`, the manual score was 0.

Values taken from PubChem BioAssay AID623868 (Vanderbilt High Throughput Screening Facility, 2012).
